Here are results for 48 molecules from PubChem BioAssay AID1851 (National Center for Advancing Translational Sciences (NCATS), 2009).

The whole screen tested about 16,000 compounds, of which about 5,800 (36%) were called active. Not shown: some 23% with an inconclusive outcome. This is one part of the list. Unmarked numbers belong to inactive results. Calls follow the shape of the dose curve; as a rule, active = well fitted curve in the direction sought with a large enough effect; inconclusive = small, poorly fitted or top-dose-only effect, or effect the other way; inactive = no such curve, though single readings can be large or run the other way.

By AC50 is commonly meant the concentration at which the activity in the assay is half-maximal.
% is scaled to controls: 0 for no effect and ±100 for the full control effect.

This test deals with Cytochrome P450 2C19 (Homo sapiens) (UniProt P33261). Description: Cytochrome panel assay with activity outcomes. Conditions: recombinant CYP, pro-luciferin dealkylation, luminescence, p450-cyp2c19; series mostly up to 57.1 µM; activity, negative = inhibition: at the top concentration.
Sequence of Cytochrome P450 2C19 (Homo sapiens) (P33261 whole entry, looked up): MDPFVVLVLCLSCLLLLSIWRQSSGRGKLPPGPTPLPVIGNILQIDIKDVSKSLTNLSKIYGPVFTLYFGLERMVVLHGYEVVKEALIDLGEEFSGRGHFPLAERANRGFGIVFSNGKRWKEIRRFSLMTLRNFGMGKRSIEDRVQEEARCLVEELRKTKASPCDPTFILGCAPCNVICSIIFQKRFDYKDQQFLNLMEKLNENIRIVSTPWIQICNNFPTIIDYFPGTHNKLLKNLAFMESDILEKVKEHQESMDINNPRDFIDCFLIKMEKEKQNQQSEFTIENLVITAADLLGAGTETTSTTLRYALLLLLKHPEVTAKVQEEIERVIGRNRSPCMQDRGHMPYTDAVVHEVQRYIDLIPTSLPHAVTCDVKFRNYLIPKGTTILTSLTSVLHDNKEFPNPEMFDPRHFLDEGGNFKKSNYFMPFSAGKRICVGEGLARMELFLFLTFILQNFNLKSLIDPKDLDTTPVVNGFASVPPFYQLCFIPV
For `O=C(CCc1nc(-c2ccccc2)no1)NCCc1ccccc1`, the AC50 is 5.01 µM (active). Consider `CSc1nc(N)c2ncn([C@H]3O[C@H](COP(=O)(O)OP(=O)(O)O)[C@@H](O)[C@@H]3O)c2n1`, for which the “activity, negative = inhibition” value was -16.9%. Turning to `Clc1ccccc1-c1nc(Nc2ccncc2)c2ccccc2n1`, the AC50 was 5.01 µM (active). Take `CN1CC[C@@]2(CCCN(C(=O)c3cccn3C)C2)C1`: the AC50 result is “inactive”. The same measure, in the same setting: to `N#C/C(=C/c1ccc(N2CCCC2)c([N+](=O)[O-])c1)c1nc2ccccc2[nH]1` belongs 1.26 µM (active). With `O=C(N/N=C/c1ccc([N+](=O)[O-])s1)c1ccccc1Br`, the concentration at half-maximal activity (AC50) is 28.2 µM (active). Take `Cc1noc(C)c1C(=O)N1CCC[C@@]2(CCN(C(=O)Nc3cccc(F)c3)C2)C1`: the “activity, negative = inhibition” value was 5.9%. For `CCC1C(=O)OCC1Cc1cncn1C` (stereo not drawn), the AC50 was 7.94 µM (active). For `COc1ccc(NC(=O)CCNS(=O)(=O)c2ccc3c(c2)c(=O)n(C)c(=O)n3C)cc1`, the “activity, negative = inhibition” value was 72.2%. As for `OCCNc1nc(SCc2ccccc2)nc2sc3c(c12)CCC3`, the half-maximal activity concentration (AC50) was 2.82 µM (active). As to `CCOc1ccc(N2CC(C(=O)NCc3cccc(C)c3)CC2=O)cc1` (stereo not drawn), the AC50 was 7.94 µM (active). For `COc1ccc(-n2c(=O)c(-c3cccs3)nc3cnc(Oc4ccccc4)nc32)cc1`, the “activity, negative = inhibition” value was -6.86%. For the molecule `OCCCSCCO`, the “activity, negative = inhibition” value was 18.7% [at 11.4 µM]. With `COCCNc1cc(-c2ccccc2C(F)(F)F)ncn1`, the AC50 was 7.94 µM (active). In the case of `Cc1ccc(-n2nc3c(c2NC(=O)c2cccs2)CSC3)cc1`, the AC50 was 7.94 µM (active). In the case of `O=C(c1cccc(F)c1)N1CCC2(CCCN(c3cccc(-c4ccccc4)c3)C2)CC1`, the AC50 is 7.94 µM (active). Still for that read-out and setting: the result for `COc1ccccc1-c1ccc2ncnc(N3CCOCC3)c2c1` reads 1.26 µM (active). With `COc1cc2c(cc1OC)-c1cc(NCc3ccccn3)nc(=O)n1CC2`, the “activity, negative = inhibition” value was 7.74%.

Take `CCOC(=O)c1sc2c(c1C)c(=O)c(C(=O)OCC)cn2CC`: the “activity, negative = inhibition” value is -25.8%.

As to `CC(C)C(=O)Nc1ccc(C(=O)NNC(=O)CCCOc2ccc(Cl)cc2Cl)cc1`, the AC50 is 4.47 µM (active). `Cc1ccc(C)c(S(=O)(=O)N2CCC(c3nc4c(nnn4Cc4ccc(F)cc4)c(=O)[nH]3)CC2)c1`: the concentration at half-maximal activity (AC50) is 4.47 µM (active). As to `Cc1ccc(NC(=S)/C(=C(\[O-])c2ccc(C)c([N+](=O)[O-])c2)[n+]2ccccc2)cc1C`, the AC50 was 7.94 µM (active). For `CC(C)CO/N=C1/C[C@@H](O)[C@@H](O)[C@@H]2[C@@H]3C(=O)N([C@@H](C)c4ccccc4)C(=O)[C@H]3CC[C@@H]12`, the activity, negative = inhibition is 7.13% [at 11.4 µM]. On the same count and under the same terms, the result for `Nc1ncnc2c1ncn2[C@@H]1CCCO1` reads 14.6%; that for `COC(=O)C/C=C\[C@@H](C)[C@@H](/C=N\OC[C@@H](O)COCc1ccco1)OC`, -19.2% [at 11.4 µM]. Consider `N#CCCn1c(=O)c(-c2ccc(Cl)cc2)nc2cnc(N3CCOCC3)nc21`, for which the “activity, negative = inhibition” value was -3.89%.

With `CCOc1ccc(-c2c[n+](=O)c3c(n2[O-])CCCC3)c(OCC)c1`, the “activity, negative = inhibition” value was -9.98%. As for `CC(=O)OC[C@@H]1O[C@@H](O/N=C2/C[C@@H](O)[C@@H](O)[C@@H]3[C@H]4C(=O)N(c5ccc(F)cc5F)C(=O)[C@@H]4CC[C@H]23)[C@H](OC(C)=O)[C@H](OC(C)=O)[C@@H]1OC(C)=O`, the activity, negative = inhibition is -9.07% [at 11.4 µM]. With `COC(=O)[C@H](CCSC)NC(=O)C/C=C\[C@@H](C)[C@@H](CO)OC`, the activity, negative = inhibition is -1.07% [at 11.4 µM]. Turning to `CCOC(=O)c1nnn(-c2nonc2N)c1-c1ccccc1`, the AC50 is 2.82 µM (active). `CS(=O)(=O)N1CCC2(CC1)CN(C(=O)Nc1cccc(C#N)c1)C2`: the “activity, negative = inhibition” value is -28.2%. Still for that read-out and setting: the result for `CS(=O)(=O)Nc1cccc(-c2ccc3ncnc(N4CCOCC4)c3c2)c1` reads -21.5%.

Turning to `O=C(Nc1ccc(F)cc1F)c1cccn1-c1ncc(C(F)(F)F)cc1Cl`, the concentration at half-maximal activity (AC50) is 10 µM (active).

In the case of `CCOc1ccc(OCCOc2ncnc3ccccc23)cc1`, the concentration at half-maximal activity (AC50) was 10 µM (active).

`CN(C)C(=C(C#N)C#N)N1CCN(c2ccc(Cl)c(Cl)c2)CC1`: the AC50 was 10 µM (active). Same read-out and setting: to `COn1c(SCc2ccc(C)cc2C)nc2ccccc2c1=O` belongs 3.55 µM (active). `CC1CC/C(=C\c2ccc3c(c2)OCO3)C(=O)/C1=C/c1ccc2c(c1)OCO2` (stereo not drawn): the concentration at half-maximal activity (AC50) is 2.82 µM (active). On to `COc1cc(C(=O)Nc2nc3ccc4nc(C)sc4c3s2)cc(OC)c1OC`, for which the “activity, negative = inhibition” value is 4.14%. As for `Cc1ccccc1OCC(=O)Nc1sc(C(=O)Nc2cccc(C)c2C)c(C)c1C#N`, the “activity, negative = inhibition” value is 4.91%.

Regarding `O=C(NNC(=O)c1ccncc1)c1ccncc1`, the activity, negative = inhibition is 6.77% [at 11.4 µM]. For `Cc1c(NC(=O)CCCOc2ccccc2)cccc1[N+](=O)[O-]`, the concentration at half-maximal activity (AC50) was 2.51 µM (active).

In the case of `O=C(O)Cc1cc(I)c(Oc2ccc(O)c(I)c2)c(I)c1`, the “activity, negative = inhibition” value was -1.1% [at 25.6 µM]. Still for that read-out and setting: to `Cc1cc(C)nc(SCc2nnc(SCC(N)=O)n2Cc2ccco2)n1` belongs -67.7%. With `O=C(c1csnn1)N1CCC2(CC1)CN(c1ccccn1)C2`, the “activity, negative = inhibition” value was -34%. As for `O=c1c(-c2cccs2)nc2cnc(N3CCOCC3)nc2n1-c1ccccc1`, the “activity, negative = inhibition” value was -11.6%. For the molecule `Cc1cccc(NC(=O)CCS(=O)(=O)c2cccc3nsnc23)c1C`, the AC50 was 14.1 µM (active). Consider `CCCCOc1ccc(CN2CCC(O)CC2)cc1`, for which the “activity, negative = inhibition” value was 6.74%. Take `S=C(Nc1ccc2cn[nH]c2c1)Nc1ccc2cn[nH]c2c1`: the concentration at half-maximal activity (AC50) is 1 µM (active).
